The supplement of paper PMC10849652
Of roughly 7,900 targets only a part is listed; those with a hit were picked by preference. About 0.6% of all pairs of compound and target were hits.

Compound: C[C@H](Nc1ncnc2nc[nH]c12)c1cc2cccc(Cl)c2c(=O)n1-c1ccccc1 [duvelisib]
Experiment: log2 fold change, soluble protein after heating vs DMSO (PISA); higher = thermal stabilisation; K562 cells, 10 uM, 30 min; active = over 0.2 and 3.5 SD of the protein, either way, in both replicates (recomputed)
Method in brief: (§1)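 Quantification of soluble protein used TMTpro 16plex LC-MS/MS, with channel sums equalised. Samples were the supernatant after 21,000xg for 90 min of pooled aliquots from K562 cells (2×10^6 cells/mL) treated with 10 μM compound for 30 min, heated for 3 min over 48°C-58°C, and extracted in PBS with 0.5% NP-40 at 4°C. Values, from duplicates, describe thermal stability against control samples on a log2 fold-change scale.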

UniProt P23786, sequence (P23786 whole entry, looked up): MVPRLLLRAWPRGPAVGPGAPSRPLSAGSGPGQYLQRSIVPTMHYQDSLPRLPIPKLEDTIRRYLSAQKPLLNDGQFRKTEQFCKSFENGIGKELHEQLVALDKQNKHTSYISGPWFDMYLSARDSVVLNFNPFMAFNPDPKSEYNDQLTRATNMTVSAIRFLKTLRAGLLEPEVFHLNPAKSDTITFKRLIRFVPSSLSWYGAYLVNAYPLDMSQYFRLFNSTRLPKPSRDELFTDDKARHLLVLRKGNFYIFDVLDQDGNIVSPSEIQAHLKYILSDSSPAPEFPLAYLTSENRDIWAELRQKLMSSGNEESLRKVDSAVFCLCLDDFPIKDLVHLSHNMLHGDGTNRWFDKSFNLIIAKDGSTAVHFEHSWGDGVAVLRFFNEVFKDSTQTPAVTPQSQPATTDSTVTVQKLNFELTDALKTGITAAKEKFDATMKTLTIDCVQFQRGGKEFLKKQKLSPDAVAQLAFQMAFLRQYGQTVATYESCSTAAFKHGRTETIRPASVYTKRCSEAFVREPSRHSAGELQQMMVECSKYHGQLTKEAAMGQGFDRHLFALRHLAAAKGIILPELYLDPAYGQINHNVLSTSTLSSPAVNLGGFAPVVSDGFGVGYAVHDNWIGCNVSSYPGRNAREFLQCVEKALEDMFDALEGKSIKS
UniProt P83916, sequence (P83916 whole entry, looked up): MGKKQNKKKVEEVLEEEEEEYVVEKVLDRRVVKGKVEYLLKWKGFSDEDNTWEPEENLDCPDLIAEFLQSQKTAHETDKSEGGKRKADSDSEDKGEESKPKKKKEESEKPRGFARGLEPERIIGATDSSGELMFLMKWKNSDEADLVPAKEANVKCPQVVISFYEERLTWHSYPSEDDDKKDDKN
UniProt P20674, sequence (P20674 whole entry, looked up): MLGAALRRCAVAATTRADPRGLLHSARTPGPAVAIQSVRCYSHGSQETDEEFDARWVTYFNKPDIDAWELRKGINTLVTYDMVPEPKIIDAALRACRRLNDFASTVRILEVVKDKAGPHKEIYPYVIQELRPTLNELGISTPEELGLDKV
UniProt O75390, sequence (O75390 whole entry, looked up): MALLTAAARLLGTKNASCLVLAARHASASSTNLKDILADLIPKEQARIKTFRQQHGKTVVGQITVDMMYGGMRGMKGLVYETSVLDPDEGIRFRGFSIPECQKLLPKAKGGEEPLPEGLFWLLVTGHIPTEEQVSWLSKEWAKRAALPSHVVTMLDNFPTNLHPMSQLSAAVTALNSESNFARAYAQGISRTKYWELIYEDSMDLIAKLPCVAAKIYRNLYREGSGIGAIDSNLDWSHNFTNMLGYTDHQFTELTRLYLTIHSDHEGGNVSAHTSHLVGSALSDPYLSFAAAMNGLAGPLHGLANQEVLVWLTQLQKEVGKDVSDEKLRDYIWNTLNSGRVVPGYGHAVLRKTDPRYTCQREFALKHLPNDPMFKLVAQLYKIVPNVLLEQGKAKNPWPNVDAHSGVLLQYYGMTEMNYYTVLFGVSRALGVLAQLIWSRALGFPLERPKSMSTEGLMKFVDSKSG
UniProt P05937, sequence (P05937 whole entry, looked up): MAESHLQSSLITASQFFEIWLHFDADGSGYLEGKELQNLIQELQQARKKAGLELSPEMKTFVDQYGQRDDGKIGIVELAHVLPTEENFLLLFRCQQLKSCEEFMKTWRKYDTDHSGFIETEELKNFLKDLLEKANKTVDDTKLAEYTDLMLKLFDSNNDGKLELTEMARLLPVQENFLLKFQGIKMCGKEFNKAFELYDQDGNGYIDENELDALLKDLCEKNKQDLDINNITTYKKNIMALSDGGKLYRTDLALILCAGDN
UniProt P48509, sequence (P48509 whole entry, looked up): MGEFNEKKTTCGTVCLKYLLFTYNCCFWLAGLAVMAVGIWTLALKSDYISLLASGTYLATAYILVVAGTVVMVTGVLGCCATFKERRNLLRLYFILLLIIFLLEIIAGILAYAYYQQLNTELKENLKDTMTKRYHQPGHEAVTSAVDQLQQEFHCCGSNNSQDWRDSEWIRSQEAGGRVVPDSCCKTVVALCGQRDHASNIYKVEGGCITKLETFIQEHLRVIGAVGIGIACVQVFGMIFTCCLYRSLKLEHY
UniProt P27708, sequence (P27708 whole entry, looked up): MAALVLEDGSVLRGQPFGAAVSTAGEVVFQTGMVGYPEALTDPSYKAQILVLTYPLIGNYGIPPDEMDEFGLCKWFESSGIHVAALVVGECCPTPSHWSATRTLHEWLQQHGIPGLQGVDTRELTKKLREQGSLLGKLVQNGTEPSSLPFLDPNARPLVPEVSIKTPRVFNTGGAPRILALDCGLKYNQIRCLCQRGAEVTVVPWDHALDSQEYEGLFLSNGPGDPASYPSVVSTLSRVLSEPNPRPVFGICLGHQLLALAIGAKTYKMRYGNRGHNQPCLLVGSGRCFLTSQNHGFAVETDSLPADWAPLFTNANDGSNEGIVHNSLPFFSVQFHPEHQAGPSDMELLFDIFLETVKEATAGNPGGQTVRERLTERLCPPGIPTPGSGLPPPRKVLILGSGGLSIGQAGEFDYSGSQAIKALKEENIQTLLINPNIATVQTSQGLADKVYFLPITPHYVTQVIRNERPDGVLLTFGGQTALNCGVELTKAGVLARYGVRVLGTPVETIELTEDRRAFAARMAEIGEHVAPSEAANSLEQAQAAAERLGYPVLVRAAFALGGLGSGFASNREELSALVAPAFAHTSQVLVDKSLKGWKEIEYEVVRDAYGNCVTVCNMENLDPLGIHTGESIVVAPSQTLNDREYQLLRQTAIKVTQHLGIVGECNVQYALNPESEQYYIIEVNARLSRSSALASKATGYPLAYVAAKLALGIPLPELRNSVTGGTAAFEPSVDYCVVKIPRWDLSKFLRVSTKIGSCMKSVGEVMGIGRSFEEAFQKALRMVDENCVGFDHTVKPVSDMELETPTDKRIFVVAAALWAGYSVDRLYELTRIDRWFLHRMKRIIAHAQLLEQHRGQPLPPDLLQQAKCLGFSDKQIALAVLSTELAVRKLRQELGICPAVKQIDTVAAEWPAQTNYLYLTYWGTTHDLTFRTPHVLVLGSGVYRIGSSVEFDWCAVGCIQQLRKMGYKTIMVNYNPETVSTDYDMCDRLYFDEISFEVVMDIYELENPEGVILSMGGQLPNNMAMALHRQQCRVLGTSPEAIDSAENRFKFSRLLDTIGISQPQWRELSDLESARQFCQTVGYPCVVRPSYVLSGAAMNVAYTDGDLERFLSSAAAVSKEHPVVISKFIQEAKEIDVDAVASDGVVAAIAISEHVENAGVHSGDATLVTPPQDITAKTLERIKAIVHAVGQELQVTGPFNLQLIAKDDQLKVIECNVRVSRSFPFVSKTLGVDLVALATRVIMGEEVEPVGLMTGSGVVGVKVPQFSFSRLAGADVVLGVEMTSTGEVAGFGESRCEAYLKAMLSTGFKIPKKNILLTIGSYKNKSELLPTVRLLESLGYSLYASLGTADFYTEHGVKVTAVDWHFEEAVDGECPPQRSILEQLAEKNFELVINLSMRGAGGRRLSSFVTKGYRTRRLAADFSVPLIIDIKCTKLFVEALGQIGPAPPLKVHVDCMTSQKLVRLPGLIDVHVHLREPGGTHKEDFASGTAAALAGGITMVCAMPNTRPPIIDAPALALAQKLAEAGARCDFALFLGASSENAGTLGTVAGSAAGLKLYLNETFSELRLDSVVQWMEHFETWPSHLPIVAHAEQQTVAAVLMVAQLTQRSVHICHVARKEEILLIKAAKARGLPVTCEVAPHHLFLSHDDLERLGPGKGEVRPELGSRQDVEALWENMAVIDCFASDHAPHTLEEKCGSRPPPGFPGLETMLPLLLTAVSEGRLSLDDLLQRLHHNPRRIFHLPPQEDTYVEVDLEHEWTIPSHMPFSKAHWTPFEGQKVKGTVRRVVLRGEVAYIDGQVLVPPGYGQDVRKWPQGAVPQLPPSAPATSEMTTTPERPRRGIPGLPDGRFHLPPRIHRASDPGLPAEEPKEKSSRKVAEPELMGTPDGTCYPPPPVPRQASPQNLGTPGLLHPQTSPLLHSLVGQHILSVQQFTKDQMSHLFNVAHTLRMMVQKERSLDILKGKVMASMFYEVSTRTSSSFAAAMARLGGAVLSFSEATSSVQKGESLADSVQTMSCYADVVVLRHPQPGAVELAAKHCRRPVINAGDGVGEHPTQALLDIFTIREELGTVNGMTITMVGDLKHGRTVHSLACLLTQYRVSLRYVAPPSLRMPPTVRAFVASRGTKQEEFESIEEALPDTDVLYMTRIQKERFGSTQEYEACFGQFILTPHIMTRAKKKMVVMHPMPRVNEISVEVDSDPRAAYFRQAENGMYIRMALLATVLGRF
UniProt Q9Y6H1, sequence (Q9Y6H1 whole entry, looked up): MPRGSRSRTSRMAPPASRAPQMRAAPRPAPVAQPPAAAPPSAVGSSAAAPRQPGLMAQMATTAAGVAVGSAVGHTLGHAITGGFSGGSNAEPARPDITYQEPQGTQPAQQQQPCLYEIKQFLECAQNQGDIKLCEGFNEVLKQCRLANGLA
UniProt Q92851, sequence (Q92851 whole entry, looked up): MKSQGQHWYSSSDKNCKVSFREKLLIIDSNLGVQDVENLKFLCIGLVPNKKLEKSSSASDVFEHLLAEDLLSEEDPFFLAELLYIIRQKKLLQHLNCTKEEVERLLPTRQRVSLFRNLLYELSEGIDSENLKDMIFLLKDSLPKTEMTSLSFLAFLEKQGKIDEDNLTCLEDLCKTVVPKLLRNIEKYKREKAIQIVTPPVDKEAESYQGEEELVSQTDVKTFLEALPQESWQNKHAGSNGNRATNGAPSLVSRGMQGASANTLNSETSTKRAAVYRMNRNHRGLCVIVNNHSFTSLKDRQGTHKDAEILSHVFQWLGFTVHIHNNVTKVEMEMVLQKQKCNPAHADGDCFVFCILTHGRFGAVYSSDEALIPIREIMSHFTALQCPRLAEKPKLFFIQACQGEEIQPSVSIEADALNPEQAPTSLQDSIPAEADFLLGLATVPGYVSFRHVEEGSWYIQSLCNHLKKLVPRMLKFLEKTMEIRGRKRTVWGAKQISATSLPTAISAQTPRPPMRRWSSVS

Target | log2 fold change
CASP10 isoform 4 (UniProt Q92851) | -0.08 (inactive)
CPT2 (UniProt P23786) | 0.069 (inactive)
CBX1 (UniProt P83916) | -0.006 (inactive)
CD151 (UniProt P48509) | 0.138 (inactive)
CS (UniProt O75390) | 0.059 (inactive)
CSTF3 (UniProt Q12996) | 0.061 (inactive)
CAD (UniProt P27708) | -0.013 (inactive)
CCAR2 isoform 2 (UniProt Q8N163) | -0.001 (inactive)
COX5A (UniProt P20674) | 0.249 (inactive)
CDK12 (UniProt Q9NYV4) | -0.161 (inactive)
CHCHD2 (UniProt Q9Y6H1) | 0.097 (inactive)
CALB1 (UniProt P05937) | -0.031 (inactive)

Compound: Cc1cc(Nc2cc(CN3CCOCC3)c3nc(C)c(Cc4ccc(Cl)cc4F)n3n2)n[nH]1 [gandotinib]
Experiment: as above
Method in brief: as §1

Target | log2 fold change
C9orf72 (UniProt Q96LT7) | -0.313 (active)
CDK13 (UniProt Q14004) | -0.414 (active)
CTBS (UniProt Q01459) | -0.078 (inactive)
CCNB1 (UniProt P14635) | -0.004 (inactive)
COMT (UniProt P21964) | 0.031 (inactive)
CEPT1 (UniProt Q9Y6K0) | -0.268 (inactive)
COPS4 (UniProt Q9BT78) | 0.022 (inactive)
COASY isoform 2 (UniProt Q13057) | -0.058 (inactive)
CNOT1 (UniProt A5YKK6) | -0.043 (inactive)
CETN3 (UniProt O15182) | 0.094 (inactive)
CPSF6 isoform 2 (UniProt Q16630) | -0.034 (inactive)
CASTOR2 (UniProt A6NHX0) | -0.018 (inactive)
CASC3 (UniProt O15234) | 0.484 (active)
CLUH, A0A494C0R8 | -0.214 (inactive)
CLTB (UniProt P09497) | 0.026 (inactive)
CLCN3 isoform 2 (UniProt P51790) | 0.02 (inactive)
CDC123 (UniProt O75794) | 0.044 (inactive)
CD55 isoform 7 (UniProt P08174) | 0.052 (inactive)

Target | log2 fold change
CLUH (UniProt O75153) | -0.037 (inactive)
CSNK1A1 (UniProt P48729) | 0.014 (inactive)
CNTN4 (UniProt Q8IWV2) | 0.144 (inactive)
CDC42BPA isoform 6 (UniProt Q5VT25) | -0.148 (inactive)
CDK5RAP1 (UniProt Q96SZ6) | 0.033 (inactive)
CASP10 isoform 4 (UniProt Q92851) | -0.128 (inactive)
CPT2 (UniProt P23786) | 0.119 (inactive)
CBX1 (UniProt P83916) | 0.004 (inactive)
CD151 (UniProt P48509) | -0.19 (inactive)
CS (UniProt O75390) | -0.037 (inactive)
CSTF3 (UniProt Q12996) | 0 (inactive)
CAD (UniProt P27708) | -0.013 (inactive)
CCAR2 isoform 2 (UniProt Q8N163) | -0.093 (inactive)
COX5A (UniProt P20674) | 0.12 (inactive)
CDK12 (UniProt Q9NYV4) | -1.11 (active)
CHCHD2 (UniProt Q9Y6H1) | -0.107 (inactive)
CALB1 (UniProt P05937) | -0.038 (inactive)
